# According to PubChem BioAssay (NCI):
# This is part of a sample that, as a whole, favours compounds with a hit. Of some 83,000 tested, about 20% had one in any assay.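 Cells were grown in 96-well plates and exposed to the test compound at a single concentration for 48 hours; results are reported as percent growth, with values below 10 considered active.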 A number with no mark means an inactive call. Activity calls are given as the source filed them.
# Test system: NCI/ADR-RES ovarian
# Assay: NCI-60 one-dose screen, 48 h (100 = growth as untreated, 0 = no growth, -100 = all killed)
# Settings: 10 µM
row,Compound,growth
1,CN1CCc2c(sc3nc4n(-c5ccc(Cl)cc5)c(=O)[nH]n4c(=O)c23)C1,99%
2,CCNc1nc(C(F)(F)F)nc2c1sc(=S)n2-c1ccccc1,92.9%
3,IC(I)I,105%
4,Cc1cc(NC(=O)c2ccc(C)c(Nc3nccc(-c4cccnc4)n3)c2)cc(-n2cnc(C)c2)c1,59.1%
5,c1cncc(-c2csc(-c3c[nH]c4ccccc34)n2)c1,94.7%
6,Cc1ccc(NC(=S)NNC(=S)Nc2ccc(C)cc2)cc1,31.7%
7,Cc1ccc(C2=NN(c3ccc(S(C)(=O)=O)cc3)C(=O)CC2)cc1,6.72% (active)
8,CCc1ccc(C2=NN(c3ccc(S(C)(=O)=O)cc3)C(=O)CC2)cc1,6.7% (active)
9,COc1ccc(-c2nn(-c3cccc(Cl)c3)cc2/C=C2\NC(=S)N(c3ccc(Cl)cc3)C2=O)cc1,7.34% (active)
10,COc1ccc(-c2nn(-c3cccc(Cl)c3)cc2-c2c(C#N)c(=O)n3[nH]c(-c4ccc(C)cc4)nc3c2C#N)cc1,51.2%
11,c1cnc2[nH]cc(-c3nc(-c4ccsc4)cs3)c2c1,101%
12,O=C1NC(=O)c2c(CCCSc3nc4ccccc4c(=O)n3CCc3ccccc3)cccc21,79.8%
13,CCOC(=O)c1sc2ncnc(Nc3ccc4c(cnn4C(=O)Nc4ccc(C)c(Cl)c4)c3)c2c1C,105%
14,Nc1ccccc1NC(=O)c1ccc(CCCC(=O)Nc2ccc(C3CC3N)cc2)cc1 (stereo unspecified),98.6%
15,Cc1c(O)c(=O)ccn1C1CCC(CC2CCC(n3ccc(=O)c(O)c3C)CC2)CC1 (stereo unspecified),83%
16,Cc1c2cnccc2c(C)c2c1oc1ccccc12,73.7%
